Results reported in PubChem BioAssay (NCATS).
Values joined by “and” are separate entries in the source; they are usually repeats but may differ in a detail not shown here. Identical values can stand only once. Unmarked numbers belong to inactive results. Records with an inconclusive call do not appear. Entries that show only a call come without a potency. Active and inactive are the calls of the source. Unless noted, calls come from the whole dose curve; as a rule, active = well fitted curve in the direction sought with a large enough effect; inconclusive = small, poorly fitted or top-dose-only effect, or another doubt; inactive = no such curve, though single readings can be large; an effect the other way counts as inactive or inconclusive.

Columns and labels:
[1] = Cell Viability - Hek293 (AID 427;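 active = compounds whose dose-response curve shows a full or clear partial loss of cell viability, called from curve shape rather than a numeric limit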;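 note: potency is the fitted concentration of half-maximal effect; cells exposed to compound for 40 hours at 37 °C before reading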); settings: qHTS
Summary of the method: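 Luminescent ATP read-out (CellTiter-Glo, 20 min RT) after 40 hr compound exposure at 37 °C in complete medium. Signal normalized to DMSO (basal) and 100 uM tamoxifen (100% inhibition); concentration-response fitted with the standard Hill equation to give AC50.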

[2] = Cell Viability - HepG2 (AID 433; calls by dose curve;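 note: potency is the fitted concentration of half-maximal effect; potency for ATP loss meaning cytotoxicity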); settings: qHTS
Summary of the method: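 Read-out is luciferase-based quantitation of cellular ATP as a measure of viable HepG2 cells after 40 h treatment at 37 °C. Signal decrease is scaled between DMSO-only and 100 uM tamoxifen controls, with AC50 fitted by the Hill equation.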

[3] = Cell Viability - SK-N-SH (AID 435; calls by dose curve;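 note: potency is the fitted concentration of half-maximal effect; compound exposure lasted 40 h at 37 °C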); settings: SK-N-SH neuroblastoma cell viability qHTS
Summary of the method: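 Luminescent ATP signal served as the viability read-out after 40 hours of compound treatment of human neuroblastoma SK-N-SH cells. Concentration-response data, scaled between DMSO and 100 uM tamoxifen, gave AC50 values by standard Hill modeling.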

[4] = biological target: Mitogen-activated protein kinase 10 (Mus musculus) (UniProt Q61831); assay: JNK3 AlphaScreen Assay (AID 530; active = well fitted curve in either direction with a large enough effect, not every such curve was filed as active;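 note: kinase came from lysate of stimulated human HepG2 cells; signal reports phosphorylation of biotinylated GST-cJun 1-79 at Ser73 with 10 µM ATP; series mostly up to about 57 µM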)
Summary of the method: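 Pre-activated (IL-1β/TNFα) JNK3 in HepG2 lysates phosphorylates biotin-GST-cJun(1-79), 10 uM ATP; anti-phospho-cJun(Ser73) AlphaScreen read at room temperature, pH 7.6 Tris buffer. Compounds pre-incubated 15 min as titrations.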

[5] = Cell Viability - Renal Proximal Tubule (AID 545); note: nearly all actives have a fitted effect of over 40% in size
Summary of the method: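 Luminescent ATP signal (CellTiter-Glo) served as the viability read-out after 40 hr compound exposure of freshly isolated rat proximal tubule cells at 37 °C. Concentration-dependent ATP loss was fitted with the Hill equation to give AC50.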

[6] = Cellular Toxicity (caspase-3) HUV-EC-C (AID 656)
Summary of the method: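 qHTS; HUV-EC-C, 1000 cells/well; 5 hr settle, 16 hr cmpd, 37°C; Caspase-Glo 3/7, 20 min RT; luminescence. Norm: DMSO = 0%, tamoxifen 100 uM = 100%. Hill-fit AC50.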

[7] = Cellular Toxicity (caspase-3) SHSY5Y (AID 657);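 note: cells exposed to compound for 16 hours at 37 °C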
Summary of the method: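 qHTS, SH-SY5Y, 1500 cells/well, 5 h pre-incubation 37 °C; compound 16 h 37 °C; Caspase-Glo 3/7 1 h RT; luminescence. Norm.: DMSO = 0, 10 uM staurosporine = 100%. Hill fit → AC50.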

[8] = Cellular Toxicity (caspase-3) MRC-5 (AID 659)
Summary of the method: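 MRC-5 human normal lung fibroblasts, 1500 cells/well, treated 16 h at 37 °C in complete medium. Caspase 3/7 measured by Caspase-Glo luminescence after 1 h at room temperature. Normalized to DMSO and 10 uM staurosporine; AC50 from Hill fit.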

[9] = MultiTox-Fluor Cytotoxicity Assay - LYMP1-002 - Live Cells (AID 955);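 note: cells exposed to compound for 16 hours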
Summary of the method: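 Read-out is live-cell protease activity (cell-permeant GF-AFC substrate, fluorescence Ex/Em=405/510), where a decrease indicates acute toxicity. Human lymphoblastoid cells were treated 16 hours at 37 C in a concentration series, and AC50 values came from standard Hill modelling.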

[10] = Cell Viability - LYMP1-003 - Assay at 24 hr (AID 963)
Summary of the method: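 Cells seeded at 2500/well, 5 hr at 37 C; compounds added; 24 hr at 37 C; CellTiter-Glo added, 30 min room temperature; luminescence read. Decrease in ATP taken as cytotoxicity, AC50 from Hill modelling.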

[11] = Cell Viability - LYMP2-009 (AID 968);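 note: cells exposed to compound for 24 h at 37 °C; nearly all actives have a fitted effect of over 55% in size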; note: potency is the fitted concentration of half-maximal effect
[12] = Cell Viability - LYMP2-017 (AID 972);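 note: cells exposed to compound for 24 hours at 37 °C; nearly all actives have a fitted effect of over 55% in size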; note: potency is the fitted concentration of half-maximal effect
Summary of the method: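 2500 cells/well, 5 h 37 C; cpd 24 h 37 C in complete medium; CellTiter-Glo, 30 min RT; luminescence (ATP). AC50 via Hill fit, qHTS.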

[13] = Cell Viability - LYMP2-025 (AID 976);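 note: series mostly up to about 92 µM; cells exposed to compound for 24 h at 37 °C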
Summary of the method: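 Seed 2500 LYMP2-025 cells/well; 5 hr at 37 C; add compound; 24 hr at 37 C; add CellTiter-Glo; 30 min RT; read luminescence. AC50 from Hill-modelled concentration-response.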

[14] = Cell Viability - LYMP2-024 (AID 988); note: nearly all actives have a fitted effect of over 60% in size; note: potency is the fitted concentration of half-maximal effect
Summary of the method: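 Steps: seed 2500 cells/well, 5 hr 37 C; add compound, 24 hr 37 C; add CellTiter-Glo, 30 min room temperature; read luminescence. AC50 derived by Hill modelling of concentration-dependent ATP loss.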

[15] = Cell Viability - LYMP1-002 - Assay at 40 hr (AID 994); note: nearly all actives have a fitted effect of over 60% in size
Summary of the method: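 Luminescent ATP signal served as the viability readout, with decreases taken as toxicity. Cells were treated with compounds across a concentration range for 40 hours at 37 C, and AC50 values came from standard Hill modeling.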

[16] = biological target: Peroxisome proliferator-activated receptor alpha (Homo sapiens) (UniProt Q07869); assay: qHTS assay for small molecule agonists of the peroxisome proliferator-activated receptor alpha (PPARalpha) signaling pathway (AID 651778); settings: PathHunter PPARalpha complementation, chemiluminescence, 6 h; stronger effect = higher value
Summary of the method: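 Enzyme-fragment complementation assay in which ligand-bound PPARalpha translocates and forms an active enzyme that generates chemiluminescence. Cells were plated overnight, exposed to compound for 6 hr at 37 C, and then given detection reagent for 60 min at room temperature.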

[17] = qHTS assay for small molecule agonists of the antioxidant response element (ARE) signaling pathway measured by Nrf2-dependant transcriptional activity - cell viability counter screen (AID 720653; active = well fitted curve in the direction sought with a large enough effect in the repeat runs; an effect the other way counts as inactive or inconclusive); settings: ARE-bla HepG2 viability, CellTiter-Glo ATP luminescence, 16 h; stronger effect = lower value
Summary of the method: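 ARE-bla HepG2 cells treated with compounds for 16 h at 37C; this counter screen measures viability as intracellular ATP by CellTiter-Glo luminescence after 30 min at room temperature.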

Peroxisome proliferator-activated receptor alpha (Homo sapiens), sequence (Q07869 whole entry, looked up, the tested form may be a part): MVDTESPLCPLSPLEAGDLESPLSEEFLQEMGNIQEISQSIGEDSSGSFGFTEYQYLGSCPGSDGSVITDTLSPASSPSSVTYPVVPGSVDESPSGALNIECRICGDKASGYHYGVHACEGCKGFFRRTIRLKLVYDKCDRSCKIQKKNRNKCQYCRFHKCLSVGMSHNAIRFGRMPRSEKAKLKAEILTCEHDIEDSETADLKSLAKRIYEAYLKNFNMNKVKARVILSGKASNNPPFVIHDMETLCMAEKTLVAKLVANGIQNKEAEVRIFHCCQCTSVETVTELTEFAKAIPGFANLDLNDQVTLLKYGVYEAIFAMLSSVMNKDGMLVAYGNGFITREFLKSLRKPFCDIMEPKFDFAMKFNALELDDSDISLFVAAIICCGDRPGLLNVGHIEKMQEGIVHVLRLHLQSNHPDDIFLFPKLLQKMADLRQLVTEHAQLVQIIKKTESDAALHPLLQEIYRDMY

Compound	Potency [1] [µM]	Potency [2] [µM]	Potency [3] [µM]	Potency [4]	outcome [5]	outcome [6]	outcome [7]	outcome [8]	outcome [9]	outcome [10]	Potency [11]	Potency [12]	Potency [13]	Potency [14]	Potency [15]	max response [16]	max response [17]
Nc1ccc(Cc2ccc(N)cc2)cc1	> 92	> 92	> 92	inactive	inactive	inactive	inactive	inactive	inactive	inactive	inactive	inactive	inactive	inactive	inactive	-4.91% and -1.61%	-0.954% and 9.87%
Clc1ccc(Cl)c(Cl)c1	> 92	> 92	> 92	inactive	inactive	inactive	inactive	inactive	inactive	inactive	inactive	inactive	inactive	inactive	inactive	-1.44% and -3.32%	4.11% and 3.77%
CCCCOCC1CO1 (configuration not stated)	> 92	> 92	> 92	inactive	inactive	inactive	inactive	inactive	inactive	inactive	inactive	inactive	inactive	inactive	inactive	-2.14%	-2.9%
N#CC(Cl)(Cl)Cl	> 92	> 92	> 92	–	inactive	inactive	inactive	inactive	inactive	inactive	inactive	inactive	inactive	inactive	inactive	9.56%	1.54%
CC(C)(C)OOC(=O)c1ccccc1	> 92	> 92	> 92	inactive	inactive	inactive	inactive	inactive	inactive	inactive	inactive	inactive	inactive	inactive	inactive	-5.26% and -0.274%	3.96% and -1.99%
BrCC(Br)C1CCC(Br)C(Br)C1 (configuration not stated)	> 92	> 92	> 92	–	inactive	inactive	inactive	inactive	inactive	inactive	inactive	inactive	inactive	inactive	inactive	4.79%	-1.58%
CC(C)OC(=O)Cc1ccccc1	> 92	> 92	> 92	inactive	inactive	inactive	inactive	inactive	inactive	inactive	inactive	inactive	inactive	inactive	inactive	0.38%	-4.02%
O=[N+]([O-])/C=C/c1ccccc1	–	–	–	inactive	–	inactive	–	inactive	inactive	inactive	50.1 µM (active)	50.1 µM (active)	–	39.8 µM (active)	inactive	-1.42%	-1.14%
Cc1ccc(N)cc1Cl	> 92	> 92	> 92	inactive	inactive	inactive	inactive	inactive	inactive	inactive	inactive	inactive	inactive	inactive	inactive	3.75%	7.4%
O=C(Cl)c1ccccc1F	> 92	> 92	> 92	inactive	inactive	inactive	inactive	inactive	inactive	inactive	inactive	inactive	inactive	inactive	inactive	-1.25%	6.36%
